Data on eight compounds can be found in PubChem BioAssay (Tox21).

Values without a mark were called inactive. Inconclusive results are not listed. Calls of active or inactive are those of the source. Unless noted, the call rests on the fitted dose curve; in most records, active means well fitted curve in the direction sought with a large enough effect in the repeat runs; inconclusive means weak or mixed curves; inactive means no such curve, though single readings can be large; an effect the other way counts as inactive or inconclusive.

Test [1] in a line: qHTS assay for small molecules that induce genotoxicity in human embryonic kidney cells expressing luciferase-tagged ATAD5 (AID 651632). Further: nearly all actives have a fitted effect of over 15% in size. A digest of the protocol:
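Luminescence read-out: after 16 hr compound exposure at 37C, ATAD5-luciferase HEK293T cells received Amplite, 30 min RT, then CCD imaging. A rise in signal marks genotoxic stress.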

The nature of test [2]: qHTS assay for small molecule agonists of the p53 signaling pathway - cell viability (AID 651633; calls by dose curve;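 further: p53RE-bla HCT reporter cells with a stable beta-lactamase p53 reporter; series mostly up to about 83 µM; nearly all actives have a fitted effect of over 30% in size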). Summed up: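 p53RE-bla cells were treated with compound for 16 hours at 37 C. Cytotoxicity was then measured as CellTiter-Glo luminescence after 30 min at room temperature.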
Test [3] in a line: qHTS assay for small molecules that induce genotoxicity in human embryonic kidney cells expressing luciferase-tagged ATAD5 - cell viability (AID 651634; calls by dose curve; further: nearly all actives have a fitted effect of over 25% in size). Summed up:
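HEK293T ATAD5-luc cells, 2,000/well; compound 15.5 hr, 37C/5% CO2; CellTiter-Fluor 30 min, 37C; fluorescence read.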

The nature of test [4]: qHTS assay for small molecule disruptors of the mitochondrial membrane potential - cell viability (AID 720634; calls by dose curve;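 further: human HepG2 liver cancer cells; series mostly up to about 83 µM; nearly all actives have a fitted effect of over 20% in size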). Summed up: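 Luminescence from CellTiter-Glo (ATP content) gave viability in HepG2 cells, read in the same wells as the MMP dye assay after 1 hr compound exposure at 37 C.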
Test [5] can be described thus: qHTS assay to test for compound auto fluorescence at 590 nm (red) in HepG2 cells (AID 720674). A digest of the protocol:
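Seeding: 2,000 HepG2 cells/well, MEM/10% FBS, overnight 37 C. Dosing: compound vs DMSO. Incubation: 1 hr, 37 C, 5% CO2. Read: fluorescence 540 ex/590 em, Rose Bengal sodium as red reference.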

The nature of test [6]: qHTS assay to test for compound auto fluorescence at 535 nm (green) in HepG2 cells (AID 720675).
Test [7] in a line: qHTS assay to test for compound auto fluorescence at 460 nm (blue) in HEK293 cells (AID 720678). A digest of the protocol:
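Intrinsic compound fluorescence is recorded in live HEK293 cultures after overnight incubation at 37C, 5% CO2, using excitation 405 nm and emission 460 nm. Values are referenced to triamterene.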

Test [8] can be described thus: qHTS assay to test for compound auto fluorescence at 590 nm (red) in HEK293 cells (AID 720679). Summed up: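 Red autofluorescence, HEK293 cells: 2,000 cells/well; attach 4-5 hr 37C; add 23 nL cpd or DMSO; incubate o/n 37C 5% CO2; read Ex540/Em590; Rose Bengal sodium reference.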
Test [9] in a line: qHTS assay to test for compound auto fluorescence at 535 nm (green) in HEK293 cells (AID 720680).
Test [10] is described as follows: qHTS assay to test for compound auto fluorescence at 460 nm (blue) in HEK293 cell free culture (AID 720681). A digest of the protocol:
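Compounds were added to cell-free DMEM with 10% FBS and fluorescence read directly. The blue channel used 405 nm excitation and 460 nm emission, with triamterene as the reference fluorophore.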

Test [11] is described as follows: qHTS assay to test for compound auto fluorescence at 535 nm (green) in HEK293 cell free culture (AID 720682). A digest of the protocol:
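Each library compound, or DMSO control, is added by pintool to medium alone, comprising DMEM and 10% FBS. Emission at 535 nm following 485 nm excitation is quantified against fluorescein.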

Test [12] is described as follows: qHTS assay to test for compound auto fluorescence at 590 nm (red) in HEK293 cell free culture (AID 720683). A digest of the protocol:
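Cell-free wells of DMEM with 10% FBS received compound, and intrinsic fluorescence was read at excitation/emission 540/590 nm. Values expressed as equivalence to Rose Bengal sodium.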

Test [13] is described as follows: qHTS assay to test for compound auto fluorescence at 590 nm (red) in HepG2 cell free culture (AID 720684). Summed up:
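Auto fluorescence equivalency versus Rose Bengal sodium, red channel Ex/Em 540/590 nm; compounds in cell-free MEM/10% FBS; DMSO vehicle control.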

Test [14] in a line: qHTS assay to test for compound auto fluorescence at 460 nm (blue) in HepG2 cell free culture (AID 720685). Summed up:
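Cell-free plates of MEM plus 10% FBS received 23 nL compound or DMSO vehicle; blue-channel (405/460 nm) intensity scored against triamterene as reference fluorophore.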

The nature of test [15]: qHTS assay to test for compound auto fluorescence at 535 nm (green) in HepG2 cell free culture (AID 720686).
A short description of test [16]: qHTS assay to test for compound auto fluorescence at 460 nm (blue) in HepG2 cells (AID 720687). Summed up:
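HepG2 cells in MEM with 10% FBS, attached overnight at 37 C, were exposed to compound or DMSO for 1 hr at 37 C, 5% CO2. Blue fluorescence was read at 405/460 nm, with triamterene as reference fluorophore.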

Test [17] is described as follows: qHTS assay for small molecule disruptors of the mitochondrial membrane potential (AID 720635). Further: potency means the concentration at half of the fitted maximal effect. A digest of the protocol: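 HepG2 cells exposed to compound 1 hr at 37C, then Mito-MPS dye 30 min. Ratio read of aggregate (540/590 nm) versus monomer (490/535 nm) fluorescence.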
Test [18] addresses Glucocorticoid receptor (Homo sapiens) (UniProt P04150). Description: qHTS assay to identify small molecule agonists of the glucocorticoid receptor (GR) signaling pathway (AID 720691; active means well fitted activation curve with a large enough effect in the signal ratio in the repeat runs, not every such curve was filed as active; the % refers to the signal ratio). Summed up: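 HeLa GR-bla reporter line; cells pre-incubated 4 h, compound in DMSO 18 h at 37 C; LiveBLAzer B/G FRET substrate 2 h RT; fluorescence intensity read-out.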
For test [19] the target is unchanged. Nature of the test: qHTS assay to identify small molecule antagonists of the glucocorticoid receptor (GR) signaling pathway (AID 720692; active means well fitted inhibition curve with a large enough effect in the signal ratio in the repeat runs, not every such curve was filed as active; the % refers to the signal ratio). A digest of the protocol:
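Read-out: beta-lactamase FRET substrate fluorescence, 2 h at room temperature, in HeLa cells stably carrying a GRE-driven bla reporter. Compounds were co-incubated with 5 nM dexamethasone agonist (final) for 18 h at 37 C.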

Glucocorticoid receptor (Homo sapiens), sequence (P04150 whole entry, looked up): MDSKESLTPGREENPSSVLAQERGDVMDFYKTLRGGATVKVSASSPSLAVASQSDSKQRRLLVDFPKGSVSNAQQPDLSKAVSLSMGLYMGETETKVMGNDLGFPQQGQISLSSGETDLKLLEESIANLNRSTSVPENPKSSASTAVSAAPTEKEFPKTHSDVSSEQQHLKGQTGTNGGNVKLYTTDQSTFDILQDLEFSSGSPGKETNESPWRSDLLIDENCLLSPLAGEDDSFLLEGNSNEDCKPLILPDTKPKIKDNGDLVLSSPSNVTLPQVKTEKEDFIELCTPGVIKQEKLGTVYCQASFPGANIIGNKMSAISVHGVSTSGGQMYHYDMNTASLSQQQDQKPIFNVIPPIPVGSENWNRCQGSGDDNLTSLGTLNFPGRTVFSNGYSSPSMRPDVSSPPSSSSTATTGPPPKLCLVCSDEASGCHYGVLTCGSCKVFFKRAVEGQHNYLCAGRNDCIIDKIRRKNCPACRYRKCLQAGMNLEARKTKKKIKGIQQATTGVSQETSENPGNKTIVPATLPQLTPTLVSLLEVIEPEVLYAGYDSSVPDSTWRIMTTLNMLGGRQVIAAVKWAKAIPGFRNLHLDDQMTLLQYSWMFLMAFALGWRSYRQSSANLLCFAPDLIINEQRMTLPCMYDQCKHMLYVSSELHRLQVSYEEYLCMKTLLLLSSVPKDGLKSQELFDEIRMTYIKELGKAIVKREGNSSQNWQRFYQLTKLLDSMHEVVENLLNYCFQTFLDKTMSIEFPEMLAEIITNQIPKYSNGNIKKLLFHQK

`OC/C=C/c1ccccc1`: the Potency result in test [1], in test [2], in [3], in [4], in [7] and in test [10] was “inactive” throughout. For the same compound, the Potency entry in test [14] and in test [16] was “inactive” in each case. Moreover, the call in [5], in test [6], in test [8], in test [9], in test [11] and in test [12] was inactive. For the same compound, the compound was classed as inactive in test [13] and in test [15].

For `Cc1ccccc1Br`, the Potency result in test [1], in [2], in [3], in test [4], in [7] and in test [10] was “inactive” throughout. The Potency result in [14] and in test [16] was “inactive” each time. For the same compound, the compound was called inactive in test [5], in [6], in test [8], in test [9], in [11] and in [12]. For the same compound, the result in [13] and in test [15] was inactive.

Turning to `CC1CCN(CCCC(=O)c2ccc(F)cc2)CC1`, the Potency entry in test [1], in test [2], in test [3], in test [4], in [17] and in test [7] was “inactive” throughout. The Potency result in test [10], in test [14], in [16], in test [18] and in test [19] was “inactive” each time. The outcome in [5], in test [6], in test [8], in [9], in test [11] and in test [12] was inactive. For the same compound, the outcome in test [13] and in test [15] was inactive.

On to `NCC[C@H](O)C(=O)N[C@@H]1C[C@H](N)[C@@H](O[C@H]2O[C@H](CN)[C@@H](O)[C@H](O)[C@H]2O)[C@H](O)[C@H]1O[C@H]1O[C@H](CO)[C@@H](O)[C@H](N)[C@H]1O`, for which the Potency result in [1], in test [2], in test [3], in [4], in test [17] and in test [7] was “inactive” each time. Moreover, the Potency entry in test [10], in test [14], in test [16], in [18] and in test [19] was “inactive” each time. Further, the outcome in test [5], in [6], in [8], in test [9], in test [11] and in test [12] was inactive. Also, the compound was called inactive in test [13] and in test [15].

Take `CCCCCCC(=O)OCC`: the Potency entry in test [1], in test [2], in test [3], in test [4], in [7] and in test [10] was “inactive” throughout. Besides, the Potency result in test [14] and in [16] was “inactive” each time. For the same compound, the compound was called inactive in test [5], in test [6], in test [8], in test [9], in test [11] and in test [12]. Besides, the outcome in [13] and in test [15] was inactive.

With `CC1=CCC2C(C1)C2(C)C` (stereo not given), the Potency result in test [1], in [2], in test [3], in test [4], in [7] and in test [10] was “inactive” throughout. In addition, the Potency result in test [14], in test [16], in test [18] and in test [19] was “inactive” in each case. Besides, in [17], the Potency is 48.6 µM (active). Besides, the compound was classed as inactive in [5], in [6], in test [8], in test [9], in test [11] and in test [12]. Also, the call in test [13] and in test [15] was inactive.

Take `COc1cc(O)cc(O)c1`: the Potency result in [1], in test [2], in test [3], in test [4], in test [7] and in test [10] was “inactive” in each case. Further, the Potency result in test [14] and in [16] was “inactive” throughout. Besides, the result in test [5], in test [6], in test [8], in test [9], in test [11] and in [12] was inactive. Moreover, the result in test [13] and in test [15] was inactive.

For the compound `CCCCCCCCCCCCCCCCCC(=O)OCCCCCCCCCCCCCC(C)C`, the Potency entry in test [1], in test [2], in test [3], in [4], in [17] and in [7] was “inactive” throughout. For the same compound, the Potency result in [10], in test [14], in test [16], in test [18] and in test [19] was “inactive” each time. Besides, the compound was called inactive in [5], in [6], in test [8], in [9], in [11] and in [12]. Besides, the result in test [13] and in [15] was inactive.
